Results: PubChem BioAssay (NCI)
The panel holds about 83,000 compounds, 20% with a hit somewhere; the sample as a whole holds those more often.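 Assay: single dose, 48 h. Readout: percent growth (0 = no net growth; negative = cell death). Active: <10.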 Values without a mark were called inactive. Activity calls are given as the source filed them.

Columns and labels:
Test in all cases: NCI-60 one-dose screen, 48 h (100 = growth as untreated, 0 = no growth, -100 = all killed)
Conditions in all cases: 10 µM
[1] = system: SN12C renal
[2] = system: UO-31 renal
[3] = system: TK-10 renal
[4] = system: ACHN renal
[5] = system: CAKI-1 renal
[6] = system: A498 renal
[7] = system: CCRF-CEM leukemia
[8] = system: MOLT-4 leukemia
[9] = system: SR leukemia
[10] = system: RPMI-8226 leukemia
[11] = system: OVCAR-8 ovarian
[12] = system: OVCAR-5 ovarian
[13] = system: OVCAR-4 ovarian
[14] = system: SK-OV-3 ovarian
[15] = system: IGROV1 ovarian
[16] = system: OVCAR-3 ovarian
[17] = system: HS 578T breast
[18] = system: NCI/ADR-RES ovarian
[19] = system: T-47D breast

Structure (SMILES)	growth [1]	growth [2]	growth [3]	growth [4]	growth [5]	growth [6]	growth [7]	growth [8]	growth [9]	growth [10]	growth [11]	growth [12]	growth [13]	growth [14]	growth [15]	growth [16]	growth [17]	growth [18]	growth [19]
COc1ccc(-c2nn(-c3cccc(NC(=O)c4cc(C(F)(F)F)cc(C(F)(F)F)c4)c3)cc2-c2ccncc2)cc1Cl	78.1%	43%	85.5%	66.2%	50.1%	39.7%	64.4%	69.5%	36.3%	47.7%	66.4%	87.4%	76.4%	75.2%	77.2%	54.1%	71.5%	59.9%	51.5%
N#CCCN1C/C(=C/c2ccc(Cl)cc2)C(=O)/C(=C/c2ccc(Cl)cc2)C1	-74.8% (active)	-95.5% (active)	-40.9% (active)	-70.7% (active)	-9.22% (active)	-68.4% (active)	-3.01% (active)	-11.7% (active)	-17.5% (active)	-15.5% (active)	-22% (active)	4.05% (active)	8.18% (active)	-10.2% (active)	-66.7% (active)	-48.6% (active)		11.1%	8.7% (active)
N=C(N)c1ccc(-c2ccc(-c3ccco3)o2)cc1	69.3%	55%	109%	79.4%	54.5%	33.3%	60.7%	31.3%	-17.8% (active)	25.3%	76.2%	79%	62.9%	94.9%	69.7%	88.2%	83.4%	93.1%	58.7%
COc1ccc(/C=C/C(C)=N/OCC(=O)O)cc1	105%	95.9%	87.5%	106%	106%	72.8%	95.7%	86.8%	93.4%	102%	105%	109%	106%	101%	106%	113%	113%	106%	93.5%
COc1cc(Nc2ccnc(NCCCNc3ccnc4cc(Cl)ccc34)n2)cc(OC)c1	22.6%	-74.8% (active)	-63.4% (active)	-58.1% (active)	-3.88% (active)	14.9%	-5.06% (active)	-39.6% (active)	-21.6% (active)	-45.3% (active)	3.57% (active)	44.7%	2.29% (active)	14.7%	27.2%	-58.3% (active)	-53.1% (active)	50.7%	-63.1% (active)
Cc1ccc(N=Nc2c(N)nc(N)[nH]c2=O)cc1C	105%	72.5%	110%	106%	94.4%	103%	95.2%	93.2%	88.3%	97.8%	104%	105%	105%	99.2%	92.6%	110%	108%	103%	96%
O=C1/C(=C\c2ccc(F)cc2)CN(C(=O)c2ccccc2F)C/C1=C\c1ccc(F)cc1	-57.1% (active)	-72.6% (active)	9.87% (active)	-33.1% (active)	-35.4% (active)	47.5%	-16.4% (active)	-1.83% (active)	-17.7% (active)	-35.8% (active)	1.61% (active)	21.6%	-5.48% (active)	11.1%	-38.4% (active)	-29.8% (active)		11.5%	40.1%
CN(C)Cc1cn(-c2ncc(-c3ccc(C(F)(F)F)cc3)c(NC3CCCCCC3)n2)nn1	87.5%	42.9%	85.2%	92.1%	84.7%	76.9%	80.6%	74.8%	39.6%	60.4%	83.1%	110%	79.9%	86.5%	71.3%	86%	93.6%	91.9%	81.7%
C#Cc1ccc(-n2c(/C=C/c3ccc(C(F)(F)F)cc3)nc3ncccc3c2=O)cc1	26.6%	11.6%	11.4%	19%	14.9%	43.7%	3.18% (active)	10.2%	0.507% (active)	-9.89% (active)	17.2%	68.8%	-42.6% (active)	54.1%	34%	-8.86% (active)	72.4%	29.3%	35.4%
COc1cccc(NC(=O)c2sc3nc4c(cc3c2N)C(O)CCC4)c1 (configuration not stated)	30.3%	40.3%	79.8%	42%	34.4%	-7.35% (active)	11.2%	6.41% (active)	0.382% (active)	7.49% (active)	17.5%	50.3%	49.1%	24%	27.7%	-34.6% (active)	29.7%	8.86% (active)	62.1%
O=C(Nc1cccc(-n2cc(-c3ccncc3)c(-c3ccc(O)c(Cl)c3)n2)c1)c1ccc(N2CCOCC2)c(C(F)(F)F)c1	57.5%	13.1%	73.4%	29.3%	26.5%	71.7%	20.2%	40.2%	18%	-18% (active)	30.7%	37.8%	69.3%	64.2%	64.8%	60.4%	33.5%	43.1%	36.4%
O=C(c1cccs1)c1ccccc1Cc1ccccc1	96.4%	80.3%	94.5%	100%	89.6%	58.4%	93.7%	92.5%	93.1%	100%	99%	124%	96.9%	101%	99.2%	110%	106%	103%	95%
C#Cc1ccc(-n2c(/C=C/c3cc(OC)cc(OC)c3)nc3ncccc3c2=O)cc1	81.8%	87.6%	81.6%	67.1%	95.8%	91.9%	69%	58.3%	44.8%	25.1%	66.8%	129%	60.2%	68.1%	91.9%	76.4%	88%	77.1%	71.8%
CC(=O)N1C/C(=C/c2ccc(Cl)cc2)C(=O)/C(=C/c2ccc(Cl)cc2)C1	-42.4% (active)	-88.8% (active)	-15.7% (active)	-46.1% (active)	-15% (active)	-5.57% (active)	-13.3% (active)	0.236% (active)	-15.1% (active)	-45.2% (active)	4.95% (active)	18.2%	10.9%	-10.9% (active)	-55.7% (active)	-40.6% (active)	14.5%	10.4%	30.1%
O=S(=O)(NCCCNc1nccc(-c2c(-c3ccc(F)cc3)nc3sccn23)n1)c1ccc(F)cc1	52.3%	3.14% (active)	38.3%	30.8%	29.9%	56.3%	17.5%	22.6%	25.5%	32.1%	17.7%		57.5%	59.7%	18.6%	55.4%	66.8%	31.3%	-2.52% (active)
CC(C)(C#N)Nc1ccccc1	98.8%	103%	115%	97.8%	83.5%	103%	97.1%	102%	116%	105%	105%	100%	99.5%	106%	121%	124%		116%	102%
Cc1cc(Nc2ccc(Cl)cc2)nc(NCCCNc2ccnc3cc(Cl)ccc23)n1	-75.9% (active)	-40.1% (active)	-74.7% (active)	-81.1% (active)	-36.3% (active)	12.7%	-22.7% (active)	-47.7% (active)		-59.8% (active)	-53.5% (active)	-5.16% (active)	-3.7% (active)	-78.7% (active)	6.54% (active)	-80.1% (active)		2.15% (active)	-90.2% (active)
